Screening data: PubChem BioAssay, University of Kansas High Throughput Screening Laboratory
An excerpt weighted towards active compounds, which were near 3.5% of everything screened.
Pf apPOL block = Pf-apPOL DNA polymerase inhibition; Recombinant Pf-apPOL, molecular beacon fluorescence, 1.5 h; inhibition, % at 10 µM; actives 0.25% (n = 210,000)
mHTT CaM bind = mHTT-calmodulin interaction abrogation; AlphaScreen His-mHTT/GST-CaM binding, luminescence; inhibition, % at 15 µM; actives 3.6% (n = 190,000); P42858
Of the large screens only hits and unclear results are named; the others gave an inactive call. Cut-off read from the data, not from the text of the source: active = inhibition above about 50%; inactive = the rest.

COc1ccc(Nc2ccc(C(F)(F)F)cc2[N+](=O)[O-])cc1	mHTT CaM bind 53
Cc1ccc(C2=NN3C(C2)c2ccccc2OC3c2ccccc2)o1 (stereo unspecified)	none
Cc1cnc2c(nc1=O)NON2	none (no result: Pf apPOL block)
CC(=O)N(C(C)=O)N(C(C)=O)c1cc2ccccc2cn1	none (no result: mHTT CaM bind)
Cc1ccc(C2CC(c3cc(Cl)ccc3O)=NC3(CCN(C)CC3)N2)cc1 (stereo unspecified)	mHTT CaM bind 100.1
O=C(c1ccncc1)N1CCCCC1c1nc(-c2ccc(F)cc2)no1 (stereo unspecified)	none
CN(Cc1ccccc1)C1CC(=O)N(c2ccccc2)C1=O (stereo unspecified)	none
CCCNC(=O)c1ccc2ncc3c(=O)n(-c4ccc(F)cc4)[nH]c3c2c1	none
CCCOc1ccc(S(=O)(=O)NCc2cccnc2)cc1C	none
COc1ccc(NC(=O)N2CC3CCCN3c3ccccc32)cc1 (stereo unspecified)	mHTT CaM bind 62
CC1(C)CC2CC(C)(CN2C(=O)/C(=C/c2ccco2)NC(=O)c2ccc(Cl)cc2)C1 (stereo unspecified)	mHTT CaM bind 62.0
Cn1c2c(c(=O)[nH]c1=O)C(c1ccc(OCc3ccccc3)cc1)C1=C(N2)c2ccccc2C1=O (stereo unspecified)	mHTT CaM bind 86.0
O=C(NCc1ccccc1Cl)c1ccc(Cn2c(=O)[nH]c3ccsc3c2=O)cc1	none
Cc1ccc(SC[C@H](CC(C)C)N2CCN(CCc3ccccc3)CCC2=O)cc1	mHTT CaM bind 80.4
COc1ccc(NC(=O)Cn2c(-c3ccccc3F)nc3ccccc3c2=O)cc1OC	none
O=[N+]([O-])c1ccc2nc(-c3ccccc3)[nH]c2c1	none
O=C(Nc1nc2c(s1)CCCC2)C(c1ccccc1)n1cccc1 (stereo unspecified)	mHTT CaM bind 95
O=C(Cc1cc(-c2ccc3c(c2)OCO3)on1)NC1=NCCS1	none
Cc1ccc(C(=O)N2CCC(n3c(-c4ccoc4)nc4cccnc43)C2)cc1C (stereo unspecified)	none
Cc1noc(C)c1C1CCCN1C(=O)c1ccco1 (stereo unspecified)	none
CC1CC[N+](C)(CC(O)COc2ccc(C34CC5CC(CC(C5)C3)C4)cc2)CC1 (stereo unspecified)	none
O=C(C[C@H]1C(=O)N(Cc2ccccc2)C[C@@H]1Cc1ccccc1)Nc1ccc(Br)cc1	mHTT CaM bind 52
Cc1nc2ccccc2c2c1C(=O)N(c1ccc(F)cc1)C2=O	none
O=C(Nc1ccccc1Cl)c1ccc(F)c(S(=O)(=O)N2CCc3ccccc3C2)c1	none
C[C@H](c1ccccc1)N1C[C@@H](COCc2ccccc2)Oc2cc(N3CC[C@H](O)C3)ccc2S1(=O)=O	mHTT CaM bind 78
Cc1ccccc1CC(=O)NC1CCc2[nH]c3c(C)cccc3c2C1 (stereo unspecified)	none
O=C(C1CC(=O)N(c2ccccc2)C1)N1CCN(c2cccc(C(F)(F)F)c2)CC1 (stereo unspecified)	none
CC1=NN(c2ccccc2)C(=O)/C1=C/c1ccc(-c2ccccc2Cl)o1	none
Cc1ccc(NC(=O)/C=N/OC(=O)Nc2ccccc2)cc1	none
Cc1ccc(OCc2nc(-c3cccc([N+](=O)[O-])c3)no2)c(C)c1	none
Cc1c(NC(=O)c2ncn[nH]2)cccc1-c1nc2ccccc2s1	mHTT CaM bind 51
CCCNc1cc(N2CCC(CCC(=O)NCCc3ccncc3)CC2)ncn1	none
O=C(CC(=O)c1ccccc1O)c1cccc(F)c1	mHTT CaM bind 57
COc1ccc(OC)c(NC(=O)c2c(NC(=O)CN3CCOCC3)sc3c2CCC3)c1	none
Cc1cccc(N2CCN(C(=O)c3ccc(N4CCNC(c5ccccc5)C4)nc3)CC2)c1 (stereo unspecified)	mHTT CaM bind 65
O=C(NCCCN1CCOCC1)c1cc2nc(-c3ccco3)cc(C(F)(F)Cl)n2n1	none
c1cncc(-c2noc(-c3ccc(-c4nc(-c5cccnc5)no4)cc3)n2)c1	none (no result: Pf apPOL block)
Cn1cc(CCC(=O)NCc2ccco2)c2ccccc21	none
O=C(Nc1nc(-c2ccccc2)cs1)c1ncn[nH]1	none
COc1ccc2c(c1)C1C=CCC1C(c1ccc([N+](=O)[O-])cc1)N2 (stereo unspecified)	mHTT CaM bind 95
Cc1ccc(NC(=O)C2CC(=O)N(CCc3c[nH]c4ccc(Cl)cc34)C2)cc1C (stereo unspecified)	mHTT CaM bind 100
Cc1ccc(C=C2SC(=S)N(c3ccc(S(=O)(=O)Nc4nccs4)cc3)C2=O)cc1	none (no result: mHTT CaM bind)
Cc1ccnc(NC(=O)c2cc(I)ccc2Cl)c1	none
O=C(NCC1CCCCC1)c1cccc(CN2C(=O)C3CCCN3C(=O)c3ccccc32)c1 (stereo unspecified)	none
COc1ccc(-c2ccc(C=C3C(=O)OC(c4ccccc4)OC3=O)o2)c([N+](=O)[O-])c1 (stereo unspecified)	none
Cc1ccc2ncn(C3CCN(C(=O)COc4ccccc4)CC3)c2c1	none
CCCn1cnnc1C1CCCCN1C(=O)CCc1ccccc1OC (stereo unspecified)	none
Cc1ccccc1NC1=C(N2CCOCC2)C(=O)c2ccccc2C1=O	none
O=S1(=O)N=C(N/N=C/c2ccccn2)c2ccccc21	mHTT CaM bind active (no result: Pf apPOL block)
COc1ccc(C(=O)N2CCC3(CC2)NC(C)C(=O)N3C2CC2)cc1 (stereo unspecified)	none
O=C1S/C(=C\c2ccccc2F)C(=O)N1CNc1cccc(F)c1	none
CN1C(=O)C2CCCCN2c2ccc(C(=O)N3CCN(c4cccc(Cl)c4)CC3)cc21 (stereo unspecified)	mHTT CaM bind 98.7
O=C1CCN(CCc2ccccc2)CCN1CCSc1ccc(Br)cc1	mHTT CaM bind 52.9
Cc1ccn2cc(CC(=O)Nc3ccccc3)nc2c1	none
CC(C)CC(=O)N1CCCN(Cc2noc(-c3ccccc3)n2)CC1	none
CC(C)N1CCN(C(=O)c2cc3cn(C(C)C)cc3s2)CC1	none
CC1CCC(C(C)C)C(OCC(O)CN2CCN(Cc3ccccc3)CC2)C1 (stereo unspecified)	none
CCCCN(C)S(=O)(=O)c1ccc(C(=O)Nc2nc(-c3ccccn3)cs2)cc1	mHTT CaM bind 86
CCN(CC)S(=O)(=O)c1ccc2[nH]cc(C(=O)NCc3ccc(F)cc3)c(=O)c2c1	none
CCC/C=C/c1ccc(CN2C(C)C(=O)N(Cc3cn(CCOCOC)nn3)CCS2(=O)=O)cc1 (stereo unspecified)	none
CN(C)c1ccc(CN2CCc3c([nH]c4ccccc34)C2)cc1	mHTT CaM bind 60
CC(C)CC(C(=O)Nc1cccc(Cl)c1)N1C(=O)c2ccccc2C1=O (stereo unspecified)	mHTT CaM bind 63.0
Cc1ccc2ccc(C(Nc3ccccn3)c3ccccc3C)c(O)c2n1 (stereo unspecified)	mHTT CaM bind 68
Cc1ccc(C2=NC(C(C)C)NC(c3cc(Br)ccc3O)C2)cc1 (stereo unspecified)	none
COc1ccccc1CNC(=O)Cc1cn(C)c2ccccc12	none
CC1CCc2c(sc(NC(=O)c3cncc(Br)c3)c2C#N)C1 (stereo unspecified)	none
O=[N+]([O-])c1ccc2c(c1)C1C=CCC1C(c1ccc(F)cc1)N2 (stereo unspecified)	none
COc1cccc(-c2noc(C3CCCN3C(=O)Nc3cccc(Cl)c3)n2)c1 (stereo unspecified)	none
CCC(C)NC(=O)c1cnn2c(C)c(Cc3cccc(Cl)c3)c(C)nc12 (stereo unspecified)	mHTT CaM bind 82
COc1ccc(-c2ccoc2)cc1[C@H]1[C@H]2C=CC[C@@H](C)[C@@H]2C(=O)N1Cc1ccccc1	mHTT CaM bind 86.1
O=C(c1ccncc1)N1CCCC2(C1)Nc1ccccc1NC2=NCc1ccccc1 (stereo unspecified)	none
O=C(Nc1cnc(N2CCCCCC2)nc1)C1CC1	none
